Results filed as inconclusive are left out. A call without a number means that no potency is given here. Calls of active or inactive are those of the source. Calls follow the shape of the dose curve; as a rule, active = well fitted curve in the direction sought with a large enough effect; inconclusive = small, poorly fitted or top-dose-only effect, or another doubt; inactive = no such curve, though single readings can be large; an effect the other way counts as inactive or inconclusive.

For test [1], the target named is Aldehyde dehydrogenase, mitochondrial (Homo sapiens) (UniProt P05091). As to the kind of experiment: qHTS for Inhibitors of the Aldehyde Dehydrogenase Family (ALDH2) Primary screen (AID 2061308; also: nearly all actives have a fitted effect of over 55% in size). (Quantitative high-throughput screening tests each substance at several concentrations.)
In test [2] the target is Retinaldehyde dehydrogenase 3 (Homo sapiens) (UniProt P47895). As to the kind of experiment: qHTS for Inhibitors of the Aldehyde Dehydrogenase Family (ALDH1A3) Primary screen (AID 2061315).

Take `Cc1ccccc1S(=O)(=O)Nc1cnccc1C(=O)Nc1nc(-c2ccccc2)cs1`: the Potency result in test [1] and in test [2] was “inactive” throughout.

As for `O=C(COC(=O)CNC(=O)c1ccccc1)Nc1ccccc1Cl`, the Potency result in test [1] and in test [2] was “inactive” throughout.

Consider `Nc1ccc(-c2nnc(NC(=O)Nc3ccc(Cl)c(Cl)c3)s2)cc1`, for which the Potency result in test [1] and in test [2] was “inactive” throughout.

On to `Cc1cc2c(s1)c1cnn(Cc3c(C)cc(F)cc3C)c(=O)c1n2C`, for which the Potency entry in test [1] and in test [2] was “inactive” throughout.

Consider `COc1cccc(CNc2ccc(S(=O)(=O)Nc3nccs3)cc2)c1O`, for which the Potency entry in test [1] and in test [2] was “inactive” each time.

Regarding `Nc1ccc(-c2ccc(NC(=O)c3cccs3)cn2)cc1`, the Potency result in test [1] and in test [2] was “inactive” each time.

In the case of `COc1cc(Cl)c(C)cc1NC(=O)C(OC(=O)CNC(=O)c1ccccc1)c1ccccc1` (stereo not drawn), the Potency result in test [1] and in test [2] was “inactive” each time.

On to `CCCn1c(-c2ccc(F)cc2)nc2c(NCC(C)(C)CN(C)C)nc(C)nc21`, for which the Potency result in test [1] and in test [2] was “inactive” in each case.

Consider `Clc1ccc2ncc(-c3cccc(NC4CCNC4)n3)n2c1` (stereo not drawn), for which the Potency result in test [1] and in test [2] was “inactive” in each case.

In the case of `CC(=O)NCc1cc(Cl)c2cccnc2c1O`, the Potency result in test [1] and in test [2] was “inactive” throughout.

On to `O=C1CCCC2=C1C(c1cccc(F)c1)N=C(Nc1nc3ccccc3o1)N2` (stereo not drawn), for which the Potency result in test [1] and in test [2] was “inactive” throughout.

Regarding `O=C(NC1CCCc2c1cnn2-c1ccc(F)cc1F)C1CCCCN1` (stereo not drawn), the Potency result in test [1] and in test [2] was “inactive” in each case.

Take `O=C(CNC(=O)c1ccc(Cl)cc1Cl)OC(C(=O)Nc1cc(C(F)(F)F)ccc1Cl)c1ccccc1` (stereo not drawn): the Potency entry in test [1] and in test [2] was “inactive” in each case.

Regarding `O=C(Nc1nnc(-c2ccncc2)s1)Nc1ccc(Cl)cc1F`, the Potency entry in test [1] and in test [2] was “inactive” in each case.

As to `Cc1nc(CSc2ncnc3ccc(-c4ccc5c(c4)OCO5)cc23)cs1`, the Potency entry in test [1] and in test [2] was “inactive” in each case.

With `CC(=O)c1ccc(N2CCN(S(=O)(=O)c3ccc4c(c3)oc(=O)n4C)CC2)cc1`, the Potency entry in test [1] and in test [2] was “inactive” in each case.

In the case of `O=C(CSc1nc(-c2ccc(F)cc2)nc2c1Cc1ccccc1O2)Nc1ccc(F)cc1`, the Potency entry in test [1] and in test [2] was “inactive” throughout.

As for `O=C(Nc1ccc(Br)c(Br)c1)Nc1nnc(-c2cccnc2)s1`, the Potency result in test [1] and in test [2] was “inactive” each time.

On to `C#CCCC(=O)Nc1sc2c(c1-c1nc3ccccc3s1)CCNC2`, for which the Potency entry in test [1] and in test [2] was “inactive” each time.

Regarding `COc1cccc(-c2nnc3n2N=C(c2c(OC)cccc2OC)CS3)c1`, the Potency entry in test [1] and in test [2] was “inactive” in each case.

For the compound `CC(C)(C)OC(=O)NCCCNc1ncnc2ccc(-c3ccc4c(c3)OCO4)cc12`, the Potency entry in test [1] and in test [2] was “inactive” each time.

`N#Cc1nc(Nc2ccc(-c3ccccc3)cc2)nc(NC2CCCC2)n1`: the Potency result in test [1] and in test [2] was “inactive” each time.

For the compound `Cc1cc(-c2nnc3n2CCCCCCC3)c(C)n1-c1ccccc1`, the Potency result in test [1] and in test [2] was “inactive” in each case.

For the compound `Oc1cccc2cc(-c3ccccc3)cnc12`, the Potency entry in test [1] and in test [2] was “inactive” throughout.

For `N#Cc1nc(Nc2cc(Cl)cc(Cl)c2)nc(NC2CCCC2)n1`, the Potency entry in test [1] and in test [2] was “inactive” in each case.

As to `Cc1ccccc1NC(=O)CN1C(=O)N/C(=C\c2cccn2-c2cccc(C(=O)O)c2)C1=O`, the Potency entry in test [1] and in test [2] was “inactive” each time.

Regarding `Cc1cc(C)nc(NC(=S)N2CCN(c3ccc(F)c(F)c3F)CC2)c1`, the Potency entry in test [1] and in test [2] was “inactive” throughout.

As for `COc1cccc(-c2csc(NC(=O)c3ccncc3NS(=O)(=O)c3ccc(C)cc3)n2)c1`, the Potency result in test [1] and in test [2] was “inactive” in each case.

Regarding `Cc1cnc(-c2ccccc2C(C)C)nc1NCc1cccnc1`, the Potency result in test [1] and in test [2] was “inactive” throughout.

As to `CCOc1ccc(CCNC(=O)c2ccnn2Cc2cccc(C)c2)cc1OCC`, the Potency result in test [1] and in test [2] was “inactive” throughout.

Consider `Fc1ccccc1-c1nc(-c2ccc(-c3nn[nH]n3)cc2)no1`, for which the Potency entry in test [1] and in test [2] was “inactive” each time.

Turning to `COc1cc([C@H]2O[C@H](c3cc(OC)c4c(c3)OCO4)[C@H](C)[C@H]2C)cc(OC)c1OC`, the Potency result in test [1] and in test [2] was “inactive” in each case.

Regarding `Cc1ccc(S(=O)(=O)Nc2cnccc2C(=O)Nc2nc(-c3nc4ccccc4s3)cs2)cc1`, the Potency entry in test [1] and in test [2] was “inactive” in each case.

With `Cc1cc2c(s1)c1cnn(Cc3c(F)c(F)c(C(F)(F)F)c(F)c3F)c(=O)c1n2C`, the Potency entry in test [1] and in test [2] was “inactive” each time.

On to `FC(F)(F)c1ccccc1-c1nc2c(c(NCc3ccc(-c4cccnc4)cc3)n1)CCC2`, for which the Potency result in test [1] and in test [2] was “inactive” in each case.

With `CCOc1ccc(C(=O)Nc2ccc(-c3nc4ccccc4o3)cc2)cc1[N+](=O)[O-]`, the Potency result in test [1] and in test [2] was “inactive” in each case.

As to `Cc1cc(C)n2ncc(C(=O)NCc3ccco3)c2n1`, the Potency result in test [1] and in test [2] was “inactive” each time.

For the compound `O=C(/C=C/c1c(F)c(F)c(F)c(F)c1F)Nc1cccc([S+](=O)([O-])Nc2ccccc2F)c1`, the Potency entry in test [1] and in test [2] was “inactive” each time.

In the case of `O=C(Cc1ccc(Cl)c(Cl)c1)Nc1ccc([S+](=O)([O-])Nc2nnc(-c3ccccn3)s2)cc1`, the Potency result in test [1] and in test [2] was “inactive” each time.

For the origin of these results see PubChem BioAssay (NCATS).
